Key:
Experiment in all cases: log2 ratio of Biotin-Ahx-Ub-VS probe labelling (fragment/DMSO); higher = less target engagement (more negative = stronger competition), active = hit call of the paper (q ≤ 0.05, log2 ratio ≤ -1)
Conditions in all cases: compound concentration: 200 uM; treatment time: 3 h
USP34 = USP34 (UniProt Q70CQ2)
Procedure, shortened: (§1)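 Labelled DUBs were enriched with NeutrAvidin, digested with LysC and trypsin, and run by diaPASEF LC-MS/MS. The labelling used Biotin-Ahx-Ub-VS at 0.5 µM final for 1 h on HEK293T lysate (495 µg per sample) previously treated in triplicate with fragment at 200 µM or vehicle for 3 h. Values are average log2 fragment/vehicle ratios by unpaired t-test on global-median-normalised Spectronaut quantities of proteins with ≥2 unique peptides.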

USP36 = biological target: T1, USP36 (UniProt Q9P275)
T1 sequence (whole entry): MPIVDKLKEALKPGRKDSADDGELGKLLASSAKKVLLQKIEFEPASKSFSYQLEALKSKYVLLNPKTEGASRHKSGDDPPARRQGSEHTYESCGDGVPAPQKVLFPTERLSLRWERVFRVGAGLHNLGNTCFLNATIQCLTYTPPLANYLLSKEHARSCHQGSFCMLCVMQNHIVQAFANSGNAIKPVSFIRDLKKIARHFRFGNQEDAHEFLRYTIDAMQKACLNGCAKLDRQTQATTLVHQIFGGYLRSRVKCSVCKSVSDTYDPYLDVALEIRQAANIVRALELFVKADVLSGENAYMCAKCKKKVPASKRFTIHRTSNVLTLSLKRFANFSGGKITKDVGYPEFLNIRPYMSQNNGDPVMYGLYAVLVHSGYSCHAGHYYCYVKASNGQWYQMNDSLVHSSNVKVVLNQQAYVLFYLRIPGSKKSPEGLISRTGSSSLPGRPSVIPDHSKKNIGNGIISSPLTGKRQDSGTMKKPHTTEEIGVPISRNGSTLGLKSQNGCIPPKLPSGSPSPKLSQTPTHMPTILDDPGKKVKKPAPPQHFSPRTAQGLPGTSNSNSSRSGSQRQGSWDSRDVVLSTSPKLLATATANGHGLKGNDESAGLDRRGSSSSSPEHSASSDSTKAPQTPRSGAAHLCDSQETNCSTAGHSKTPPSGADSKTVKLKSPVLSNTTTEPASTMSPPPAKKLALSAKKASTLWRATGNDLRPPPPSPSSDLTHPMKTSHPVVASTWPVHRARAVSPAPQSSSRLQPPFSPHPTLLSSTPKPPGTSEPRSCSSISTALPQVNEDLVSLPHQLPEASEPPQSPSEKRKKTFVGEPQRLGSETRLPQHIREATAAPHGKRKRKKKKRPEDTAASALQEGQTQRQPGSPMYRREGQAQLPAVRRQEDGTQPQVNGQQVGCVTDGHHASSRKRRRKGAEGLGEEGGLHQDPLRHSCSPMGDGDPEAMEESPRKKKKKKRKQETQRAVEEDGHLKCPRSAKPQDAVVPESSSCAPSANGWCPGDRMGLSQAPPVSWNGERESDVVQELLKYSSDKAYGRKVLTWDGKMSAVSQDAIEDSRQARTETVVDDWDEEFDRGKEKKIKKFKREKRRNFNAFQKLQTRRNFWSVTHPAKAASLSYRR
Procedure, shortened: as §1

USP38 = biological target: T2, USP38 (UniProt Q8NB14)
T2 sequence (whole entry): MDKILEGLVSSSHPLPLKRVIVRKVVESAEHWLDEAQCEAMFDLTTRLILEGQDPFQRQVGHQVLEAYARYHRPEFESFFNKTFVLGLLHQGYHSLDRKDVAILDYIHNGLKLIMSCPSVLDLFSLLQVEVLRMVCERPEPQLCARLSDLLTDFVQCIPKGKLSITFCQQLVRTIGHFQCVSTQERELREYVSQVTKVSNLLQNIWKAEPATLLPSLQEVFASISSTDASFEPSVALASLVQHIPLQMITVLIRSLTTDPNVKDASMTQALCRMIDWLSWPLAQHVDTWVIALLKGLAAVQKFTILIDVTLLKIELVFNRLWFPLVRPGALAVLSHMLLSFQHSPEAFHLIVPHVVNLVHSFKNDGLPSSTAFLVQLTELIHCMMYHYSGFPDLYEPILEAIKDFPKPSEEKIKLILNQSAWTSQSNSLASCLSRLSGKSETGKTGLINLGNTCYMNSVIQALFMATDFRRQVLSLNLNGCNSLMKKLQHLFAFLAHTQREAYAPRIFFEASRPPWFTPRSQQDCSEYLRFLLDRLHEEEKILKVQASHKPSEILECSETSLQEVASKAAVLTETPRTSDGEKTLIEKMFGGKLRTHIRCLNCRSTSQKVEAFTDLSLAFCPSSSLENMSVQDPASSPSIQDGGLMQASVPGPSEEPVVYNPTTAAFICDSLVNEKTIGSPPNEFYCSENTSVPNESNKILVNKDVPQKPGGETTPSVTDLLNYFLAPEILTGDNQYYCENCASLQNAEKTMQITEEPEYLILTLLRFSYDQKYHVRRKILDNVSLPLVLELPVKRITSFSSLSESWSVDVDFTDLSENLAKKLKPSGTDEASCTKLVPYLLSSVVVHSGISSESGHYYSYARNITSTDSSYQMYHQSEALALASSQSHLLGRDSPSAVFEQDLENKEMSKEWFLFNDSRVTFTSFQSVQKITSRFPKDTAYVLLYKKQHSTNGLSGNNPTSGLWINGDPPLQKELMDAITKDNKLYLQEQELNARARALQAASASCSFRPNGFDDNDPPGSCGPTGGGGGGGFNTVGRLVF
Procedure, shortened: as §1

USP39 = biological target: T3, USP39 (UniProt Q53GS9)
T3 sequence (whole entry): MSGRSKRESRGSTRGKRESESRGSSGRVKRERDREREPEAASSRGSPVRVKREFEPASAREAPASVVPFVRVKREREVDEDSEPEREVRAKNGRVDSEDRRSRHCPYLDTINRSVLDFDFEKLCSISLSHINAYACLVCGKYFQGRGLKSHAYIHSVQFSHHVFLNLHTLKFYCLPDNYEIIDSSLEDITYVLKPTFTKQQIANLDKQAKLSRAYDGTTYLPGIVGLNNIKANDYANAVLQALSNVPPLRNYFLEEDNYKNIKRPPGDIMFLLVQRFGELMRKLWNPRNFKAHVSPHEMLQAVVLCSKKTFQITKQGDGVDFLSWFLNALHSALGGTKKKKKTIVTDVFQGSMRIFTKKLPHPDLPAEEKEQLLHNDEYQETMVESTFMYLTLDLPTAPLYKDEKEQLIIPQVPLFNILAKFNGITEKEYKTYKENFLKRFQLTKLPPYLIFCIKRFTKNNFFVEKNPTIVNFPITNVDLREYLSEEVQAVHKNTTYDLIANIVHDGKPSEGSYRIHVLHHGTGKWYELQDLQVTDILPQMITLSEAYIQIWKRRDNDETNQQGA
Procedure, shortened: as §1

USP4 = biological target: T4, USP4 (UniProt Q13107)
T4 sequence (whole entry): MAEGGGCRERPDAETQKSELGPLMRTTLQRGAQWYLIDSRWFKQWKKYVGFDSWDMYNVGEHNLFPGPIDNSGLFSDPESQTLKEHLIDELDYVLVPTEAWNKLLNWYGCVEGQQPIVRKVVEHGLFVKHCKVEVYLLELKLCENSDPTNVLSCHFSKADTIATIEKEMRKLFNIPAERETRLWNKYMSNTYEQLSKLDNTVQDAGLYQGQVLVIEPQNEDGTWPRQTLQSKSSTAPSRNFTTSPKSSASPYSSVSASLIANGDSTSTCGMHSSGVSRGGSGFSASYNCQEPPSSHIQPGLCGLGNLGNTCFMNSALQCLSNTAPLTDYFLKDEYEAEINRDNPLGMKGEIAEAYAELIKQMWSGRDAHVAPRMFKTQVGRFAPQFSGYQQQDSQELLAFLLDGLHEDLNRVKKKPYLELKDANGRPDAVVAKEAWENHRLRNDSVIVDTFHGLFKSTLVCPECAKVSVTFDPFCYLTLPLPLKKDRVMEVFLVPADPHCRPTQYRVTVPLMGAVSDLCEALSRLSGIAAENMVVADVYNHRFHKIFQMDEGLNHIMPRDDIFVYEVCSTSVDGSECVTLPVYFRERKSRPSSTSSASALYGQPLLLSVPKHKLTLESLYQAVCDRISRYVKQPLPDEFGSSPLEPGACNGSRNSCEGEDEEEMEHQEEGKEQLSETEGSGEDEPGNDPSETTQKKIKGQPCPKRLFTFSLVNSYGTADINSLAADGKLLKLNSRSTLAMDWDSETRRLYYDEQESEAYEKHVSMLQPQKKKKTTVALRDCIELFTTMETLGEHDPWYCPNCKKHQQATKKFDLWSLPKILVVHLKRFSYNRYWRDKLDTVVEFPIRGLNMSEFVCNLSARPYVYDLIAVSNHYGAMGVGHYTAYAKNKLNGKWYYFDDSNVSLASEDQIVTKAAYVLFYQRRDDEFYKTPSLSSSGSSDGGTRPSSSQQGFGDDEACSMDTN
Procedure, shortened: as §1

Measured: log2 ratio of Biotin-Ahx-Ub-VS probe labelling

USP34, sequence (Q70CQ2 whole entry, the tested form may be a part): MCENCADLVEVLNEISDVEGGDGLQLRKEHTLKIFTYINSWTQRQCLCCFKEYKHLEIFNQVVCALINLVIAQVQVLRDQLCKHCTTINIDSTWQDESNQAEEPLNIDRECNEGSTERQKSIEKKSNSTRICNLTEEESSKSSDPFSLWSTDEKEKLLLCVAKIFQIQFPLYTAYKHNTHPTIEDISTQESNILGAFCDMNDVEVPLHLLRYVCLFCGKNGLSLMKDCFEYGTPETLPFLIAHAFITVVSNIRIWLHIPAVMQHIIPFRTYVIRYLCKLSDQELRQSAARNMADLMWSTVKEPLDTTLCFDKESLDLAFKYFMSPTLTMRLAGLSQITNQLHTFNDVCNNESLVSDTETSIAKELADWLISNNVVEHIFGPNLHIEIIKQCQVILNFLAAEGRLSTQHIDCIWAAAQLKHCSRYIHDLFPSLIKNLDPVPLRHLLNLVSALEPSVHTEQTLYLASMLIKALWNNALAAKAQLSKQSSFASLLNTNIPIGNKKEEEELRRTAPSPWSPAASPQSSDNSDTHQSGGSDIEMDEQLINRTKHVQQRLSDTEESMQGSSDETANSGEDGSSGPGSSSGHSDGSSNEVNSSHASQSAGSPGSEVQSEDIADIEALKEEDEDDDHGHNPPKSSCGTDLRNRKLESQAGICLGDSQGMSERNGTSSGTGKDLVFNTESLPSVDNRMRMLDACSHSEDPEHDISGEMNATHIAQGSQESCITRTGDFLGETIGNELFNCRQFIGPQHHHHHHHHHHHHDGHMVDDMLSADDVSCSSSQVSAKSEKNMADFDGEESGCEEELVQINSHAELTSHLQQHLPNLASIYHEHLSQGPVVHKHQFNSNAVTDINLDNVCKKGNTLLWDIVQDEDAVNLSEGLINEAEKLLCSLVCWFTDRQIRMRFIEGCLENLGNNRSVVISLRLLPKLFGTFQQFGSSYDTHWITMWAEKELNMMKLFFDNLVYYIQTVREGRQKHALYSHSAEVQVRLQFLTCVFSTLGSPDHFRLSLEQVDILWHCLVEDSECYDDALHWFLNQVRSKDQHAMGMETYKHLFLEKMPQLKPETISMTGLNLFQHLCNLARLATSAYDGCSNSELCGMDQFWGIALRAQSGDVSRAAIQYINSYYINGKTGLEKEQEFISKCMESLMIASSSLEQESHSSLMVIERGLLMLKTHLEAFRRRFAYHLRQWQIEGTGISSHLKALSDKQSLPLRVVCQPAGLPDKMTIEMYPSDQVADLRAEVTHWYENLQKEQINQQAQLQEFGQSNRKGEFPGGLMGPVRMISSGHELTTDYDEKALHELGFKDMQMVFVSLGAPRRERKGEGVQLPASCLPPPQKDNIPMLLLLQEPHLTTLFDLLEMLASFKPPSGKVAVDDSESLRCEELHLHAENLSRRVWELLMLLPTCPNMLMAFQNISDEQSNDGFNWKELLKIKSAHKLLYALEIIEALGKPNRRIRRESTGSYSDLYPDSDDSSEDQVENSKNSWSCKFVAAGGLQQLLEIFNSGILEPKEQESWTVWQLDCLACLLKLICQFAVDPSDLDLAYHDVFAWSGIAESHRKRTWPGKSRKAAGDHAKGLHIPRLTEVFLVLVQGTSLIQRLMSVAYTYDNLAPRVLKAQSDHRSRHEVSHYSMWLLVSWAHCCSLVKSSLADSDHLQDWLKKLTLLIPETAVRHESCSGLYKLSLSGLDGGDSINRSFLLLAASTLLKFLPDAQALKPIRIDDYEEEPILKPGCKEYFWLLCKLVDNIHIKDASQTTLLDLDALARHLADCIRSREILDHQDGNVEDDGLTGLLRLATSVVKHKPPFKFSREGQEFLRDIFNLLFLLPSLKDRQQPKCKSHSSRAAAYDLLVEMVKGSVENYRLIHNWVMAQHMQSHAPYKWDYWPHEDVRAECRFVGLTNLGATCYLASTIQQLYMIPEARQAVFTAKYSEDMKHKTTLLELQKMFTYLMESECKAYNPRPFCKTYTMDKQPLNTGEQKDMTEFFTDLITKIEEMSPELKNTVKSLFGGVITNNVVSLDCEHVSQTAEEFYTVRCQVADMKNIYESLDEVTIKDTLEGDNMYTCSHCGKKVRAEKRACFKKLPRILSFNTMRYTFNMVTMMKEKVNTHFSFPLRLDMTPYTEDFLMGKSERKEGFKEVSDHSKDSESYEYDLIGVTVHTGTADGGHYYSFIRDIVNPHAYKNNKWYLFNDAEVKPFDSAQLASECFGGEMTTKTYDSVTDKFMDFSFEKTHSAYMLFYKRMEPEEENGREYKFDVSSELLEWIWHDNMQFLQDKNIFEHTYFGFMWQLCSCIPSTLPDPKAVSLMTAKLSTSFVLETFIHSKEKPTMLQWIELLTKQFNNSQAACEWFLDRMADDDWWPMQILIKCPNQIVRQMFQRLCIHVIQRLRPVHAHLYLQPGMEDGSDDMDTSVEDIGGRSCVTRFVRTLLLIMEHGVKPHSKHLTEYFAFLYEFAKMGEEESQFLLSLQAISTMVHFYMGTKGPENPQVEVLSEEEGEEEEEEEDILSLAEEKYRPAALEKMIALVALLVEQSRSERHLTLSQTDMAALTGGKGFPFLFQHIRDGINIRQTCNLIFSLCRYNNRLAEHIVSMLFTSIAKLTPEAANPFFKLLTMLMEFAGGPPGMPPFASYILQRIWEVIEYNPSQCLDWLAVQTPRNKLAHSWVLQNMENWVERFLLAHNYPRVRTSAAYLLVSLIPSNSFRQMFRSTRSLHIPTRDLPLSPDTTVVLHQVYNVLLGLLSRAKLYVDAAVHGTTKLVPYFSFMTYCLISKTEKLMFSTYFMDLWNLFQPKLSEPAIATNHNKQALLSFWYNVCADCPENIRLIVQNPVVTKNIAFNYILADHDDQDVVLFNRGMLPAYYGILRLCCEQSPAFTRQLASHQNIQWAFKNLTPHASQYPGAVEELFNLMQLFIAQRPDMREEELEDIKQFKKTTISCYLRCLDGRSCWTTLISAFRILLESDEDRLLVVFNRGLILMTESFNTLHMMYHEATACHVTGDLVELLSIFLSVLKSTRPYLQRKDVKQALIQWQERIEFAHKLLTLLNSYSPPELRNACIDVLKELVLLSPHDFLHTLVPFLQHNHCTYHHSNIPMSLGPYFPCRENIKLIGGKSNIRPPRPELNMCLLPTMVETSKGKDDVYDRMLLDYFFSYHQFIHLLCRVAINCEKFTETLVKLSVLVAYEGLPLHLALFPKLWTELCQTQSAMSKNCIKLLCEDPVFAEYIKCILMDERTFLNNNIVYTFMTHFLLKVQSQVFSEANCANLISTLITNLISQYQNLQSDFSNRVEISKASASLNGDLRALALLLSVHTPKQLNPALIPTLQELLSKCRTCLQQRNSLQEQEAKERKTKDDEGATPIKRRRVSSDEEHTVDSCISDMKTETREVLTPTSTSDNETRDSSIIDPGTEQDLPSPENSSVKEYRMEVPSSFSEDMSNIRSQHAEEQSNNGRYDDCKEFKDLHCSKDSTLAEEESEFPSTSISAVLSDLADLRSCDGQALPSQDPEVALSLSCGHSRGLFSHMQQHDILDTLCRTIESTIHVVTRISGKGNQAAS

Cc1noc(C)c1CNC(=O)CCl
inactive: USP34 -0.584 | USP36 -0.32 | USP38 -0.547 | USP39 0.303 | USP4 -0.608
